In all, about 320,000 compounds went through this assay and about 2,100 (0.66%) were called active. Not shown: some 53% with an inconclusive outcome. Calls come from the whole dose curve; as a rule, active = well fitted inhibition curve with a large enough effect in the signal ratio, with a control signal flat (not every such curve was filed as active); inconclusive = small, poorly fitted or top-dose-only effect, or effect the other way, or a change in a side signal; inactive = flat fitted curve, though single readings scatter; the % refers to the signal ratio. Many of the other results were omitted from the sample, so actives are more common in it than they were.
Potency is the fitted concentration of half-maximal effect.

This assay in a line: qHTS Assay for Lipid Storage Modulators in Drosophila S3 Cells.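 For cell number change: cells counted by Cell Tracker Red CMTPX staining in the red channel.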 For lipid storage change, negative = inhibition: % is set by controls: 0 for no effect and ±100 for the full control effect. As to conditions: BODIPY lipid droplet fluorescence, 18-24 h, cells fed with added oleic acid; cell number change: measured here: cell count max response; series mostly up to 46.1 µM; lipid storage change, negative = inhibition: at the top concentration. From the text: NIH Molecular Libraries Probe Production Centers Network [MLPCN] NIH Chemical Genomics Center [NCGC] MLPCN Grant: 1 R03 MH085686-01 Assay Submitter (PI): Beller, Mathias; Max-Planck-Institut fur Biophysikalische Chemie NCGC Assay Overview: Storing lipids as a reservoir for energy or the anabolism of elementary metabolites is a common feature of probably all cells and is conserved from bacteria to humans. The universal cellular lipid storage organelle is the so-called lipid storage droplet (LD). Although ubiquitous, LDs share a simple structure composed of a hydrophobic core that harbors the storage lipids, which is shielded by a droplet-specific phospholipid monolayer to which proteins are attached. The current model of LD biogenesis involves an incorporation of the lipid core into the membrane leaflets of the endoplasmic reticulum (ER) followed by a subsequent budding-like maturation of a LD, which ultimately pinches off. Once released, LD volume can increase by localized lipogenesis or fusion of existing droplet. Storage lipids are re-mobilized enzymatically by lipase activity. Lipase regulation in the adipocyte is heavily studied and involves multiple components including catecholamine signaling, the LD-associated proteins Perilipin and comparative gene identification (CGI-58) and at least two lipases named hormone sensitive lipase (HSL) and adipocyte triglyceride lipase (ATGL). LD regulation outside of the adipocyte is poorly understood and only few components are known. However, there is an urgent need to learn more about ectopic fat depots as mislocalized storage of lipids, for example in the liver or muscle, is an eminent health problem associated with insulin resistance or the metabolic syndrome. We developed a laser-scanning cytometer assay to enable 1,536-well screening and combined the results of the small molecules screen with an RNAi database based on lipid storage.
Triacsin C (Sigma-Aldrich T-4540), an inhibitor of long-chain fatty acyl CoA synthetase that blocks synthesis of triglycerides, was used as a positive control for lipid under-storage. A total of 23 nL of compound solution of different concentrations were transferred to the assay plates using a Kalypsys pin tool equipped with a 1,536-pin array containing 10-nL slotted pins (FP1S10, 0.457-mm diameter, 50.8 mm long; V&P Scientific). One microliter of oleic acid (400 uM) was added, and the plate was lidded with stainless steel rubber gasket lined lids containing pinholes. […] Fluorescence was detected by excitation of the fluorophores with a 488-nm laser on an Acumen Explorer (TTP Lab Tech). The total intensity in channel 2 (500-530 nm) reflected lipid droplet accumulation. Cells were detected using channel 3 (575-640 nm) with 5-um width and 100-um depth filters. The ratio of the number of objects in PMT channel 2 over the number of objects in PMT channel 3 was also calculated. Percent activity was computed relative to an internal control (100% inhibited lipid droplet deposition due to the presence of 20 uM Triacsin C), which was added to 32 wells/plate.
A general note: Quantitative high-throughput screening tests each substance at several concentrations.
With `CCOc1ccccc1NS(=O)(=O)c1ccc(OC)c(OC)c1`, the “lipid storage change, negative = inhibition” value was 3.17% (inactive) and the cell number change was -6.31%. The like results for `O=C(CN1C(=O)c2cccnc2Oc2ccc(Cl)cc21)Nc1ccccc1F` were, in that order, -6.56% (inactive) and -28%. Taken in the same sequence, the figures for `CC(C)(C)OC(=O)CN1C(=O)S/C(=C\c2ccc(-c3cccc(C(=O)O)c3)o2)C1=O` were -14.2% (inactive) and 2.36%. Taken in the same sequence, the figures for `CNc1cc([N+](=O)[O-])ccc1N/C=C/C(=O)c1cccs1` were -0.527% (inactive) and -14.6%. As to `CCOC(=O)N1CCN(C2=C(NS(=O)(=O)c3ccc(NC(C)=O)cc3)C(=O)c3ccccc3C2=O)CC1`, the Potency was 18.4 µM (active) and the cell number change was -22.6%. `CC(=O)CSc1ncnc2nc[nH]c12`: the “lipid storage change, negative = inhibition” value is 1.08% (inactive). With `CCOc1ccc(NC(=O)C2CCCN2S(=O)(=O)c2ccc(OCC)cc2)cc1` (stereo not given), the Potency is 0.651 µM (active) and the cell number change is 9.72%. Take `COc1ccc(CCNCc2c(OC)ccc3ccccc23)cc1OC`: the “lipid storage change, negative = inhibition” value is -2.82% (inactive) and the cell number change is 20.1%. For the compound `COCCNC(=O)CSc1nnc(NC(=O)C2CC(=O)N(c3ccccc3OC)C2)s1` (stereo not given), the “lipid storage change, negative = inhibition” value was 10.5% (inactive) and the cell number change stood at 3.03%. `O=C(CN1C(=O)/C(=C/c2ccccc2F)SC1=S)NC1C=CS(=O)(=O)C1` (stereo not given): the Potency is 16.4 µM (active) and the cell number change is -4.2%. With `COc1ccc2c(c1)CCc1c(C(=O)NCc3ccc(Cl)cc3)noc1-2`, the compound was classed as inactive and the cell number change turned out to be 3.58%.

As to `NC(=O)CNC(=O)c1cccc(Cl)c1`, the “lipid storage change, negative = inhibition” value was -15.1% (inactive) and the cell number change worked out at 1.9%. With `Cc1nc(C)c(C(=O)OCC(=O)NCc2ccccc2)s1`, the Potency was 1.16 µM (active) and the cell number change is 2.69%. For the compound `CCO[C@H]1OC(C(=O)N2CCCCCCC2)=C[C@@H](c2ccccc2)[C@@H]1CCCO`, the “lipid storage change, negative = inhibition” value was -17.1% (inactive) and the cell number change was -2.78%.

Regarding `O=C(/C=C/c1cccc(Cl)c1)NCCc1ccccc1`, the “lipid storage change, negative = inhibition” value was 8.05% (inactive) and the cell number change is 4.34%.

With `O=C(NCCOC(=O)C1COc2ccccc2O1)C1COc2ccccc2O1` (stereo not given), the “lipid storage change, negative = inhibition” value was -28.4% (inactive).

For the compound `COC(=O)c1c(NC(=O)CCl)sc(C(=O)N2CCOCC2)c1C`, the Potency is 0.651 µM (active) and the cell number change worked out at -18.1%. Turning to `O=C(NNS(=O)(=O)c1ccccc1)c1ccc([N+](=O)[O-])cc1`, the outcome was inactive and the cell number change was 3.57%. In the case of `O=C1C=C(NCCN2CCOCC2)CC(c2ccccc2)C1` (stereo not given), the “lipid storage change, negative = inhibition” value was 27.3% (inactive) and the cell number change was -2.43%. In the case of `O=C(O)c1ccc(N2C(=O)CC(N3CCN(c4cccc(Cl)c4)CC3)C2=O)cc1` (stereo not given), the outcome was inactive and the cell number change worked out at -9.85%.

`CCn1c(C)c(C)c2cc(C(=O)NCCN3CCOCC3)ccc21`: the “lipid storage change, negative = inhibition” value is 26.7% (inactive) and the cell number change is -16.2%. With `CNCc1ccccc1OCC(=O)Nc1ccccc1`, the “lipid storage change, negative = inhibition” value is -4.97% (inactive) and the cell number change was determined as -38.8%. Taken in the same sequence, the figures for `Cc1ccc(NC(=O)N2CCN(C(=O)c3ccco3)CC2)cc1Cl` were -0.198% (inactive) and -6.19%. Taken in the same sequence, the figures for `Cc1cc2cc(CN(Cc3cccs3)S(=O)(=O)c3ccc4c(c3)OCCO4)c(=O)[nH]c2cc1C` were 19.7% (inactive) and 5.28%.

On to `CC1=CN2C(=N)/C(=C/c3ccc([N+](=O)[O-])o3)C(=O)N=C2S1`, for which the Potency is 14.6 µM (active) and the cell number change is -16.4%.

With `CC(Cl)C(=O)c1ccc2c(c1)CCN2C(=O)C1CC1` (stereo not given), the “lipid storage change, negative = inhibition” value was 4.02% (inactive) and the cell number change is -1.68%. For `Cc1nnc(-c2ccc(Oc3ccc(Br)cc3)c([N+](=O)[O-])c2)o1`, the compound was classed as inactive and the cell number change was found to be 2.33%. Taken in the same sequence, the figures for `O=C(Nc1sc2c(c1C(=O)O)CCCCC2)c1ccccc1F` were “inactive” and -1.56%. Taken in the same sequence, the figures for `Cc1cc(Br)ccc1NC(=O)C(C)c1ccc([N+](=O)[O-])cc1` (stereo not given) were “inactive” and 6.98%. Consider `CN=C1S/C(=C\c2c(OC)cc(OC)cc2OC)C(=O)N1C`, for which the Potency was 0.58 µM (active) and the cell number change is -1.21%. For `O=C(N=C1SC2CS(=O)(=O)CC2N1CCc1ccccc1)C1CCCCC1` (stereo not given), the result was inactive. As for `Cc1ccc(NC(=O)c2c(O)c3ccccc3n(C)c2=O)nc1`, the “lipid storage change, negative = inhibition” value was 8.6% (inactive) and the cell number change is -15.8%. As to `N#C/C(=C/c1ccccc1)C(=O)NCc1ccccc1`, the Potency is 2.59 µM (active) and the cell number change came to 18.6%. Consider `CC(=C\c1ccccc1)/C=C1/SC(=S)N(CCC(=O)O)C1=O`, for which the “lipid storage change, negative = inhibition” value was -4.15% (inactive) and the cell number change was 5.93%.

As to `CCc1cccc(CC)c1NC(=O)COC(=O)CC1c2ccccc2CCN1S(=O)(=O)c1ccccc1` (stereo not given), the “lipid storage change, negative = inhibition” value is -0.415% (inactive) and the cell number change is 0.0752%. As for `O=C(NCCCN1CCCC1=O)c1cc(S(=O)(=O)N2CCOCC2)ccc1Cl`, the “lipid storage change, negative = inhibition” value was -23.3% (inactive) and the cell number change was 15%. In the case of `COc1cnc(-c2ccccc2)nc1Oc1cccc(C)c1C`, the “lipid storage change, negative = inhibition” value is 0.382% (inactive) and the cell number change is 7.32%. The like results for `O=C(Nc1ccccn1)c1cc2ccccc2o1` were, in that order, 2.25% (inactive) and -2.14%. On to `Cc1cc(C)cc(NC(=O)CN2CCN(c3ncccn3)CC2)c1`, for which the “lipid storage change, negative = inhibition” value was -4.58% (inactive) and the cell number change came out at 8.39%.

As for `O=C(Nc1ccc(F)cc1)c1csc(Cc2ccccc2)n1`, the “lipid storage change, negative = inhibition” value is 14.8% (inactive). For `CSc1nc(-c2ccc(Cl)cc2Cl)[nH]c(=O)c1C#N`, the Potency is 32.6 µM (active) and the cell number change was -67%. Regarding `CN(C(=O)CSc1nnc(-c2ccc(C(C)(C)C)cc2)n1C)C1CCS(=O)(=O)C1` (stereo not given), the Potency is 10.3 µM (active) and the cell number change is 3.86%.

With `O=C(Nc1ccc(F)cc1)c1ccc(CN2CCc3ccccc3C2)cc1`, the Potency was 5.17 µM (active) and the cell number change came to -4.53%.

On to `CCOC(=O)C1CCCCN1Cc1cccc(Oc2ccccc2)c1` (stereo not given), for which the “lipid storage change, negative = inhibition” value was -11.2% (inactive) and the cell number change is -1.04%. Turning to `CCCCC[C@]12Cc3cc(OC)c(OC)cc3C(O1)c1c(cc(C)n(-c3ccccc3)c1=O)O2`, the cell number change came out at -8.82% and the lipid storage change, negative = inhibition was -5.41% [at 9.22 µM] (inactive). Consider `COc1ccc(OC)c(NC(=O)COC(=O)CN(C)S(=O)(=O)c2ccc(C)cc2)c1`, for which the “lipid storage change, negative = inhibition” value was 23.2% (inactive) and the cell number change came to 1.08%. Turning to `CCCCn1c(=O)[nH]c(=O)c2c1nc(-c1cc(Br)c(OCC)c(OC)c1)n2C`, the outcome was inactive and the cell number change was 15%. `Nc1c(O)ccc2c1C(=O)c1ccccc1C2=O`: the “lipid storage change, negative = inhibition” value is -9.3% (inactive) and the cell number change worked out at -17.1%.

Regarding `Brc1cccc(-c2nnc(-c3ccccc3)o2)c1`, the “lipid storage change, negative = inhibition” value was 2.23% (inactive) and the cell number change worked out at 1.68%. In the case of `O=C(c1ccncc1)N1CCN(C2CCCCC2)CC1`, the “lipid storage change, negative = inhibition” value is -5.89% (inactive) and the cell number change is 9.31%. In the case of `CCCn1c(C)cc(C(=O)COc2ccc(S(=O)(=O)N(CC)CC)cc2[N+](=O)[O-])c1C`, the Potency was 25.9 µM (active) and the cell number change is -12.5%. Turning to `S=C(NCC1CCCO1)NC1CCCC1` (stereo not given), the Potency is 1.3 µM (active).

Regarding `CCCNC(=O)c1cccc(Br)c1`, the outcome was inactive. Turning to `O=S(=O)(c1ccc(Cl)cc1)N1CCn2c1nc1ccccc12`, the outcome was inactive. For `O=C1C(=O)N(CCN2CCOCC2)C(c2cccnc2)/C1=C(/O)c1ccccc1` (stereo not given), the “lipid storage change, negative = inhibition” value was 16.1% (inactive) and the cell number change is 0.678%. Take `CCNC(=O)CSc1nc(-c2ccc(F)cc2)cs1`: the “lipid storage change, negative = inhibition” value is 7.14% (inactive) and the cell number change was 6.04%. As to `COc1cc(C(C)=O)ccc1COc1ccc(C(=O)OC(C)C(=O)NC(N)=O)cc1OC` (stereo not given), the “lipid storage change, negative = inhibition” value was 6.34% (inactive) and the cell number change is 7.94%. Take `CC(C)c1ccc2c(c1)C1Cc3ccccc3C1N2` (stereo not given): the Potency is 9.2 µM (active). On to `O=C(CNC(=O)c1ccco1)N=Nc1c(O)[nH]c2ccc(Br)cc12`, for which the “lipid storage change, negative = inhibition” value was -20.8% (inactive) and the cell number change is -9.17%. Taken in the same sequence, the figures for `O=C(CCc1nnc(C2(c3ccc(Cl)cc3)CCC2)o1)NC1CC1` were 0.737% (inactive) and 6.23%. On to `CC(C)N1C(=O)S/C(=C/c2cccnc2)C1=O`, for which the “lipid storage change, negative = inhibition” value was -20.1% (inactive) and the cell number change was 16.4%. Regarding `Cn1c(=O)c(=O)n(C)c2cc(S(=O)(=O)N3CCCCCC3)ccc21`, the “lipid storage change, negative = inhibition” value was 8.17% (inactive) and the cell number change was determined as 11.2%. Consider `Cc1cc(C)cc(C(=O)/C=C2\NC(=O)CS2)c1`, for which the “lipid storage change, negative = inhibition” value is -9.56% (inactive). In the case of `CNC(=O)NNC(=O)c1onc(-c2c(Cl)cccc2Cl)c1C(=O)OC`, the compound was called inactive and the cell number change was determined as 19.9%. `COc1ccc(C)cc1NC(=O)C1CCCN(S(=O)(=O)c2cccc3nonc23)C1` (stereo not given): the “lipid storage change, negative = inhibition” value was 18.1% (inactive).

The record behind these values is PubChem BioAssay AID2685 (National Center for Advancing Translational Sciences (NCATS), 2010).
